The supplement of paper PMC10849652
Targets with a hit are over-represented here; the source holds about 8,800 in all. About 0.5% of all pairs of compound and target were hits.

Key:
Assay in all cases: log2 fold change, soluble protein after heating vs DMSO (PISA); higher = thermal stabilisation; K562 lysate, 10 uM; active = over 0.2 and 3.5 SD of the protein, either way, in both replicates (recomputed)
erlotinib = compound: C#Cc1cccc(Nc2ncnc3cc(OCCOC)c(OCCOC)cc23)c1 [erlotinib]
Method in brief: (§1)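 Log-two fold change in thermal stability relative to solvent controls is reported from duplicates. For each sample, crude K562 extract from dounce-homogenised pellets in PBS pH 7.4 with 1 mM MgCl2, at 1 mg/mL protein, was treated with 10 μM compound for 30 min. Aliquots heated for 3 min across 48°C-58°C were pooled, brought to 0.5% NP-40 at 4°C and cleared at 21,000xg for 90 min. The supernatant was quantified by TMTpro 16plex LC-MS/MS with channel sums equalised.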

[1] = compound: C/C(=N\NC(=O)C1=CC(=CC=C1)S(=O)(=O)N2CCOCC2)/C3=C(C=CC(=C3)Cl)O
Method in brief: as §1

[2] = compound: C1=CC(=CC=C1C2=NC3=C(N2)C=C(C=C3)C(=O)N)OC4=CC=C(C=C4)Cl
Method in brief: as §1

[3] = compound: C1=CC2=C(C=CC(=C2)/C=C\3/C(=O)NC(=NCC4=CC=CS4)S3)N=C1
Method in brief: as §1

[4] = compound: C1=CC=C(C=C1)C2=NC(=C(N2)C3=CC=NC=C3)C4=CC(=C(C=C4)Cl)O
Method in brief: as §1

[5] = compound: C1=CC=C2C(=C1)C3=NNC4=CC=CC(=C43)C2=O
Method in brief: as §1

[6] = compound: C1CCN(C1)C(=O)NC2=CC=CC(=C2)NC3=NC=C(C(=N3)NCCC4=CN=CN4)Br
Method in brief: as §1

[7] = compound: C1CN(CCC1(CC2=CC=C(C=C2)Cl)N)C3=NC=NC4=C3C=CN4
Method in brief: as §1

[8] = compound: C1=CC2=NC=CN=C2C=C1/C=C/3\C(=O)NC(=O)S3
Method in brief: as §1

IRAK-1-4 Inhibitor I = compound: C1COCCN1CCN2C3=CC=CC=C3N=C2NC(=O)C4=CC(=CC=C4)[N+](=O)[O-] [IRAK-1-4 Inhibitor I]
Method in brief: as §1

Measured: log2 fold change

BCORL1 isoform 3 (UniProt Q5H9F3)
Chain of UniProt Q5H9F3 (Q5H9F3 whole entry, looked up): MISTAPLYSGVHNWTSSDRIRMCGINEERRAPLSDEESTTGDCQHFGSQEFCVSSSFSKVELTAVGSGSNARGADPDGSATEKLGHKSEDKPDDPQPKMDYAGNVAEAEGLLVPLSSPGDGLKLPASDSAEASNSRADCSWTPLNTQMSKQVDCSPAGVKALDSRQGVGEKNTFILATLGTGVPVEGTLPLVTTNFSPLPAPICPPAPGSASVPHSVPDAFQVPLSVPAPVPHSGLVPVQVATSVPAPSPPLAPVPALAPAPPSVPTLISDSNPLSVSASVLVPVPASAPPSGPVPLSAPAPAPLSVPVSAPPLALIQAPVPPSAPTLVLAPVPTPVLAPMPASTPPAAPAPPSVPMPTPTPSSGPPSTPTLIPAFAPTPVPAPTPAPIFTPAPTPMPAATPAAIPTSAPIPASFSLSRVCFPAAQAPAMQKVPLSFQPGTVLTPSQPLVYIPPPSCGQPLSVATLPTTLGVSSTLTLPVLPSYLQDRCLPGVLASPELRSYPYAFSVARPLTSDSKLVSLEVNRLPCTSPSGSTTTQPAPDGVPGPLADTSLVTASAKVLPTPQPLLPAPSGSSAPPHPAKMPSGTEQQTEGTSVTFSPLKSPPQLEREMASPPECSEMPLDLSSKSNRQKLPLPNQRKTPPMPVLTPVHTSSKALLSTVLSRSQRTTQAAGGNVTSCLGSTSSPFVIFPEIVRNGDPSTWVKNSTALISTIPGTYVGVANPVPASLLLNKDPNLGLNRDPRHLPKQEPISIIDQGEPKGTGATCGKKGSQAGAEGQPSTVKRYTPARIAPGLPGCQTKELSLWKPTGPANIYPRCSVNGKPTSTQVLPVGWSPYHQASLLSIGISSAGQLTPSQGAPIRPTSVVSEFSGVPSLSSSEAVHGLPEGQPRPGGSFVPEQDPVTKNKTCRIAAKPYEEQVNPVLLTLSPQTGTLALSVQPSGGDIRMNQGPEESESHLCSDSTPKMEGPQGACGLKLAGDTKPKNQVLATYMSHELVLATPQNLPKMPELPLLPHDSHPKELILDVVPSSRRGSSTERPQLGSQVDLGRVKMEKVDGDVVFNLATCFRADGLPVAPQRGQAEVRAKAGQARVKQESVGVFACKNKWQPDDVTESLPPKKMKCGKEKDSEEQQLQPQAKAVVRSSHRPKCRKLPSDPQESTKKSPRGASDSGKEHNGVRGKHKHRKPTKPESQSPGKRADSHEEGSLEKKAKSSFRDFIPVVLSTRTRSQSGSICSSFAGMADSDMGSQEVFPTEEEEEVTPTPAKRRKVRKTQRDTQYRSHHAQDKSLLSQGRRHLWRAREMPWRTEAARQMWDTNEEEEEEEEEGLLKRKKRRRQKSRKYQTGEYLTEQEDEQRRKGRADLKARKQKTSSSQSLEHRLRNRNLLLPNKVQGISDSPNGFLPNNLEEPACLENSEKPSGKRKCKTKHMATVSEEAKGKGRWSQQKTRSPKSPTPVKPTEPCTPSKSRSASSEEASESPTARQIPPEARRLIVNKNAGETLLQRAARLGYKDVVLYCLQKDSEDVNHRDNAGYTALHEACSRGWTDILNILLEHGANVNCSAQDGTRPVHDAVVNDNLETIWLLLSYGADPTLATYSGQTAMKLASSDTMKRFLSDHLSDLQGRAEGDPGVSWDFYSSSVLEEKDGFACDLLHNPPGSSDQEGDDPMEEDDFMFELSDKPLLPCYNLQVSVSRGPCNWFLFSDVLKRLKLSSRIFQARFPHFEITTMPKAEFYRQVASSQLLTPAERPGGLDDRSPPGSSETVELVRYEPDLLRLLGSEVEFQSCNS
inactive: erlotinib 0.002 | [1] -0.015 | [2] 0.15 | [3] -0.117 | [4] 0.004 | [5] -0.115 | [6] -0.114 | [7] -0.005

CDC25C (UniProt P30307)
inactive: erlotinib 0.007 | [1] -0.157 | [2] -0.061 | [3] 0.042 | [8] -0.031 | [4] 0.026 | [5] -0.148 | [6] -0.035 | [7] -0.058 | IRAK-1-4 Inhibitor I -0.039

ATF7IP2 (UniProt Q5U623)
inactive: erlotinib 0.012 | [1] -0.034 | [2] 0.086 | [3] 0.026 | [8] -0.069 | [4] -0.027 | [5] -0.132 | IRAK-1-4 Inhibitor I 0.027

CDC42EP4 (UniProt Q9H3Q1)
inactive: erlotinib 0.025 | [1] -0.053 | [2] -0.005 | [3] 0.017 | [8] -0.109 | [4] 0.007 | [5] 0.044 | [6] -0.069 | [7] 0.054 | IRAK-1-4 Inhibitor I -0.055

ATAD1 (UniProt Q8NBU5)
inactive: erlotinib 0.004 | [1] 0.046 | [2] -0.016 | [3] 0.027 | [8] -0.059 | [4] -0.041 | [5] 0.004 | [6] -0.029 | [7] 0.015 | IRAK-1-4 Inhibitor I 0.063

CANX (UniProt D6RHJ3)
inactive: [1] -0.321 | [3] 0.031 | [5] -0.022

CDC25A (UniProt P30304)
inactive: erlotinib 0.016 | [2] 0.085 | [4] 0 | IRAK-1-4 Inhibitor I 0.052

C15orf39 (UniProt Q6ZRI6)
inactive: erlotinib -0.029 | [2] 0.026 | [8] -0.031 | [4] 0.052 | [6] 0.019 | [7] -0.009 | IRAK-1-4 Inhibitor I 0.034

BRAF, A0A2R8Y8E0
inactive: [1] -0.005 | [3] 0.001 | [5] 0.119 | [6] 0.067 | [7] -0.045

ATE1 (UniProt O95260)
inactive: [8] 0.005

CDKL5 (UniProt O76039)
inactive: [1] -0.216 | [3] -0.08 | [5] 0.339 | [6] 0.423 | [7] 0.085

CEP295 isoform 3 (UniProt Q9C0D2)
inactive: erlotinib -0.063 | [2] -0.02 | [8] 0.051 | [4] -0.092 | [6] 0.015 | [7] 0.111 | IRAK-1-4 Inhibitor I -0.143

C8orf88 (UniProt P0DMB2)
inactive: erlotinib -0.006 | [2] -0.185 | [8] 0.028 | [4] -0.003 | IRAK-1-4 Inhibitor I -0.013

B3GALT6 (UniProt Q96L58)
inactive: erlotinib 0.074 | [2] -0.04 | [8] 0.022 | [4] -0.028 | IRAK-1-4 Inhibitor I -0.049

CDK11A (UniProt Q9UQ88)
Chain of UniProt Q9UQ88 (Q9UQ88 whole entry, looked up): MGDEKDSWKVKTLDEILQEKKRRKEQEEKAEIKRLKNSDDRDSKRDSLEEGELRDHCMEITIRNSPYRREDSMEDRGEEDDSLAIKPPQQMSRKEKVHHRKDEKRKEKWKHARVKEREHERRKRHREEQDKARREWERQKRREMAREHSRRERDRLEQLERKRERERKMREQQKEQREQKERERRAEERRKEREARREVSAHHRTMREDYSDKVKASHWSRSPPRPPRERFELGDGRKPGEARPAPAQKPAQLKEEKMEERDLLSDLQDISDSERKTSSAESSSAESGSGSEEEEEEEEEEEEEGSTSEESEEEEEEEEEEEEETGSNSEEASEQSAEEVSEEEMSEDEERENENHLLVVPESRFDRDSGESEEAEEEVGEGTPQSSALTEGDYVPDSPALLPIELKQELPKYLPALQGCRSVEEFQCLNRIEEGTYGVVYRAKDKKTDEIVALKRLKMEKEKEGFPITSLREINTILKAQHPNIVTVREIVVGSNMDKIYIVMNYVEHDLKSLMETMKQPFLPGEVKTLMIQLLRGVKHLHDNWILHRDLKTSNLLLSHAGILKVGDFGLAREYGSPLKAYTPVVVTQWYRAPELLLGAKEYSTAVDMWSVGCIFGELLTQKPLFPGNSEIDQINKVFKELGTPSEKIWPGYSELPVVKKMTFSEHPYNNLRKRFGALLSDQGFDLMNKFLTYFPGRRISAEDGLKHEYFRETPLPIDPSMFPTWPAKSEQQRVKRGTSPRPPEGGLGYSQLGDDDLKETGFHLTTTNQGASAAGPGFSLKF
inactive: erlotinib 0.053 | [2] -0.128 | [8] -0.037 | [4] 0.027 | IRAK-1-4 Inhibitor I -0.009

ATPSCKMT (UniProt Q6P4H8)
inactive: [8] 0 | [4] 0.075 | [6] -0.074 | [7] -0.006 | IRAK-1-4 Inhibitor I -0.046

CAPNS1 (UniProt U3KPR7)
inactive: [8] -0.105

CASP7 isoform 3 (UniProt P55210)
inactive: erlotinib 0.104 | [2] 0.008 | [8] -0.086 | [4] 0.019 | [6] -0.013 | [7] 0.098 | IRAK-1-4 Inhibitor I 0.241

CASC1 (UniProt Q6TDU7)
active: [8] 1.74
inactive: [4] -0.03 | IRAK-1-4 Inhibitor I 0.179

C6orf120 (UniProt Q7Z4R8)
inactive: erlotinib 0.043 | [2] -0.014 | [8] 0.008

BAHCC1 (UniProt Q9P281)
inactive: erlotinib -0.047 | [1] 0.026 | [2] 0.076 | [3] -0.126 | [5] -0.009 | [6] -0.101 | [7] -0.11

CAD (UniProt H7BZB3)
inactive: erlotinib 0.126 | [1] -0.127 | [2] -0.28 | [3] -0.069 | [5] -0.034 | [6] -0.035 | [7] -0.007

CCND3 (UniProt P30281)
inactive: erlotinib -0.034 | [2] 0.064 | [8] -0.03 | [4] 0.106 | [6] -0.228 | [7] 0.116 | IRAK-1-4 Inhibitor I 0.033

CEP57L1 (UniProt Q8IYX8)
inactive: erlotinib -0.064 | [2] 0.118 | [8] -0.021 | [4] -0.041 | [6] -0.013 | [7] 0.101 | IRAK-1-4 Inhibitor I 0.35

CDK2 (UniProt P24941)
inactive: erlotinib -0.026 | [1] -0.152 | [2] 0.051 | [8] -0.003 | [4] 0.008 | [5] 0.237 | [6] 0.135 | [7] 0.004 | IRAK-1-4 Inhibitor I 0.014

CACUL1 (UniProt Q86Y37)
inactive: erlotinib 0.232 | [1] -0.048 | [2] 0.087 | [3] 0.044 | [4] 0.027 | [5] 0.045 | [6] 0.042 | [7] 0.023 | IRAK-1-4 Inhibitor I 0.016

CDC14A isoform 2 (UniProt Q9UNH5)
inactive: [4] 0.082 | IRAK-1-4 Inhibitor I -0.102

CARHSP1 (UniProt H3BNU9)
inactive: [8] -0.215

ATG4D (UniProt Q86TL0)
inactive: [8] 0.072 | [4] 0.049 | [6] 0.047 | [7] -0.074 | IRAK-1-4 Inhibitor I -0.142

BRD2 isoform 2 (UniProt P25440)
inactive: erlotinib -0.039 | [2] 0.02 | [3] 0.036 | [8] 0 | [4] 0.109 | [5] -0.014 | [6] -0.134 | [7] -0.114 | IRAK-1-4 Inhibitor I 0.003

BICRA (UniProt Q9NZM4)
Chain of UniProt Q9NZM4 (Q9NZM4 whole entry, looked up): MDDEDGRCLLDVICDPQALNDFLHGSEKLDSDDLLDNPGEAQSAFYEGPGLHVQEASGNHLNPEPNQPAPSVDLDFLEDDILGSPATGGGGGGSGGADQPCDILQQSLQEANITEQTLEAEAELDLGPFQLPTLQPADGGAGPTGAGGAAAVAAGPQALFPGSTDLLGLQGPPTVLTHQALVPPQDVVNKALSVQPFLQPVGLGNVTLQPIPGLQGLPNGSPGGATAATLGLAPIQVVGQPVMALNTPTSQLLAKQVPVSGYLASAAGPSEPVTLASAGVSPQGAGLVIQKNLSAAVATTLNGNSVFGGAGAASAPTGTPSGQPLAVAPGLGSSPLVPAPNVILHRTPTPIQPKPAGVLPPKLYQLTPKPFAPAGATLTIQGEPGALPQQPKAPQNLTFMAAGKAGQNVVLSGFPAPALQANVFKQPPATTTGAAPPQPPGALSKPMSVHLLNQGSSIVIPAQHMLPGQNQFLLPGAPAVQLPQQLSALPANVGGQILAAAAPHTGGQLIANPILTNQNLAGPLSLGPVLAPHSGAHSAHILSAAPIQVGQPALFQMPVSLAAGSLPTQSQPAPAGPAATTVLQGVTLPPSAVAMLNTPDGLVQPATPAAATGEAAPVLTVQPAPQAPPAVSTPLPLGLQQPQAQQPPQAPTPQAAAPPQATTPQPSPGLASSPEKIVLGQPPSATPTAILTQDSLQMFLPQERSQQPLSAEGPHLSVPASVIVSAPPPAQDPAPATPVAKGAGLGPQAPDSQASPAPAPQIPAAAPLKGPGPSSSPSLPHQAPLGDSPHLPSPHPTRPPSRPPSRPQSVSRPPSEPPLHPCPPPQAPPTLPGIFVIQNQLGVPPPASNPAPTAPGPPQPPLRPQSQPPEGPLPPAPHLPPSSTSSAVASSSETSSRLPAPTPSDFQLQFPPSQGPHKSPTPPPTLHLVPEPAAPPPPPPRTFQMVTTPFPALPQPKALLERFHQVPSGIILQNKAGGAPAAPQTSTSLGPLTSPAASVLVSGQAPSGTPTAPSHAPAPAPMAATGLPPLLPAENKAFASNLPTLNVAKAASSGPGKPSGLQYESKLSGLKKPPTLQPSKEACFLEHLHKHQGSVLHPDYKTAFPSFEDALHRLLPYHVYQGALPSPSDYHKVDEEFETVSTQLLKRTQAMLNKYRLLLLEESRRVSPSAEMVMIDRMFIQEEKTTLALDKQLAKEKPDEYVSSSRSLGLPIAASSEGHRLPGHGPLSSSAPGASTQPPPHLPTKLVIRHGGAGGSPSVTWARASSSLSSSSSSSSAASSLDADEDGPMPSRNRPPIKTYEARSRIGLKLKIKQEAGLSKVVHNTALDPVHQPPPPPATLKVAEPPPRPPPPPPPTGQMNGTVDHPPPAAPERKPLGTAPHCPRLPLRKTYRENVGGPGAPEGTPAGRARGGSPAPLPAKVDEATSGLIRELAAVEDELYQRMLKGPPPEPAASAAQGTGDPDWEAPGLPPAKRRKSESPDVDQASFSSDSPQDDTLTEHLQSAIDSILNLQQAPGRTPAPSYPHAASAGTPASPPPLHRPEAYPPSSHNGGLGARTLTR
inactive: erlotinib 0.204 | [2] 0.231 | [8] 0.12 | [4] 0.065 | IRAK-1-4 Inhibitor I 0.115

CEP128 (UniProt Q6ZU80)
inactive: [1] -0.069 | [3] 0 | [8] -0.234 | [4] 0.236 | [5] -0.102 | [6] -0.138 | [7] -0.015 | IRAK-1-4 Inhibitor I -0.212

CHD9 (UniProt Q3L8U1)
inactive: erlotinib -0.046 | [1] 0.169 | [2] -0.167 | [3] 0.191 | [4] 0.043 | [5] -0.059 | IRAK-1-4 Inhibitor I 0.016

CAPNS1 (UniProt K7ES78)
inactive: erlotinib 0.193 | [1] -0.23 | [2] 0.019 | [3] -0.275 | [4] -0.048 | [5] 0.047 | IRAK-1-4 Inhibitor I -0.09

CHD4, A0A2R8Y521
inactive: [4] 0.259 | [6] -0.033 | [7] 0.261 | IRAK-1-4 Inhibitor I 0.178

CENPV (UniProt Q7Z7K6)
inactive: [1] -0.033 | [3] 0.013 | [8] -0.093 | [4] -0.193 | [5] 0.015 | [6] -0.037 | [7] 0.012 | IRAK-1-4 Inhibitor I 0.013

C9orf72 (UniProt Q96LT7)
inactive: erlotinib -0.043 | [2] 0.056 | [8] -0.01 | [4] -0.041 | [6] 0.056 | [7] -0.068 | IRAK-1-4 Inhibitor I -0.042

C3AR1 (UniProt Q16581)
inactive: [8] 0.145

BNIP3 (UniProt Q12983)
Chain of UniProt Q12983 (Q12983 whole entry, looked up): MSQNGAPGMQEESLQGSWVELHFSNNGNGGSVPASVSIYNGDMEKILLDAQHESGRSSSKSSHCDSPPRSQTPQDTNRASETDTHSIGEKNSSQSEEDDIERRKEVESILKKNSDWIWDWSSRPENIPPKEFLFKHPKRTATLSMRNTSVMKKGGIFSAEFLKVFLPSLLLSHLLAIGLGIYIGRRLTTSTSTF
inactive: erlotinib -0.008 | [2] 0.036 | [8] -0.013 | [4] 0.028 | [6] 0.031 | [7] 0.02 | IRAK-1-4 Inhibitor I 0.057

BBS7 (UniProt Q8IWZ6)
Chain of UniProt Q8IWZ6 (Q8IWZ6 whole entry, looked up): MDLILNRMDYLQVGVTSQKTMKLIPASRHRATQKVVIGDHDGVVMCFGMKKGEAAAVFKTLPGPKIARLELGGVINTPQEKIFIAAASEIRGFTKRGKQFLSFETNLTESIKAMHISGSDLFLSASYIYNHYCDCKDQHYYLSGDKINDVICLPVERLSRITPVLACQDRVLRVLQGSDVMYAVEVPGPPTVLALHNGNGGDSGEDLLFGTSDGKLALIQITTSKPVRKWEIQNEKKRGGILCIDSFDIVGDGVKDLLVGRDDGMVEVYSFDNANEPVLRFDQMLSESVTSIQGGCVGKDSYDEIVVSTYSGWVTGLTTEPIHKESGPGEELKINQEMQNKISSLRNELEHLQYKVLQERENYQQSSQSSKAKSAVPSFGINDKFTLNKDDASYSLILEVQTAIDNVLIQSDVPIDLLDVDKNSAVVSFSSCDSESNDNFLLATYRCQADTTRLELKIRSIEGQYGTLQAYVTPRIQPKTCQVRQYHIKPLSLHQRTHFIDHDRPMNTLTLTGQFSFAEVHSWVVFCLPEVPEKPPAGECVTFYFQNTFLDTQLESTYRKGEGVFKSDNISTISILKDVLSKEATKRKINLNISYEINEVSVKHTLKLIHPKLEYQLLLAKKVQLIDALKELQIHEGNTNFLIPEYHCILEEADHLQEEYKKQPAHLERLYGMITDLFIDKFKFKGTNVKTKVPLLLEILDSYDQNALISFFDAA
inactive: erlotinib -0.095 | [1] 0.146 | [2] -0.014 | [3] -0.034 | [4] 0.057 | [5] -0.098 | [6] -0.068 | [7] 0.082 | IRAK-1-4 Inhibitor I 0.022

BUD13 (UniProt Q9BRD0)
inactive: erlotinib -0.04 | [2] -0.02 | [8] 0.054 | [4] 0.054 | [6] -0.046 | [7] -0.162 | IRAK-1-4 Inhibitor I -0.066

CHCHD7 isoform 4 (UniProt Q9BUK0)
inactive: [1] -0.158 | [3] 0.048 | [8] 0.014 | [4] 0.046 | [5] -0.012 | [6] 0.006 | [7] 0.072 | IRAK-1-4 Inhibitor I -0.025

CD80 (UniProt P33681)
inactive: erlotinib -0.139 | [1] 0.041 | [2] 0.063 | [3] -0.013 | [4] -0.087 | [5] -0.02 | [6] 0.058 | [7] -0.029 | IRAK-1-4 Inhibitor I 0.096

CCDC130 (UniProt P13994)
inactive: erlotinib -0.045 | [2] 0.28 | [8] 0.032 | [4] -0.224 | [6] -0.152 | [7] -0.016 | IRAK-1-4 Inhibitor I 0.025
